Test results taken from PubChem BioAssay (NCATS).
Inconclusive results are not listed. The source made the active and inactive calls. Calls follow the shape of the dose curve; as a rule, active = well fitted curve in the direction sought with a large enough effect; inconclusive = small, poorly fitted or top-dose-only effect, or another doubt; inactive = no such curve, though single readings can be large or run the other way.

biological target: Protein phosphatase 1D (Homo sapiens) (UniProt O15297); assay: Rhodamine-PBP qHTS Assay for Modulators of WT P53-Induced Phosphatase 1 (WIP1) (AID 1347425); conditions: recombinant WIP1, Rhodamine-PBP phosphate fluorescence, real-time; series mostly up to 57.5 µM
Sequence (O15297 whole entry, looked up): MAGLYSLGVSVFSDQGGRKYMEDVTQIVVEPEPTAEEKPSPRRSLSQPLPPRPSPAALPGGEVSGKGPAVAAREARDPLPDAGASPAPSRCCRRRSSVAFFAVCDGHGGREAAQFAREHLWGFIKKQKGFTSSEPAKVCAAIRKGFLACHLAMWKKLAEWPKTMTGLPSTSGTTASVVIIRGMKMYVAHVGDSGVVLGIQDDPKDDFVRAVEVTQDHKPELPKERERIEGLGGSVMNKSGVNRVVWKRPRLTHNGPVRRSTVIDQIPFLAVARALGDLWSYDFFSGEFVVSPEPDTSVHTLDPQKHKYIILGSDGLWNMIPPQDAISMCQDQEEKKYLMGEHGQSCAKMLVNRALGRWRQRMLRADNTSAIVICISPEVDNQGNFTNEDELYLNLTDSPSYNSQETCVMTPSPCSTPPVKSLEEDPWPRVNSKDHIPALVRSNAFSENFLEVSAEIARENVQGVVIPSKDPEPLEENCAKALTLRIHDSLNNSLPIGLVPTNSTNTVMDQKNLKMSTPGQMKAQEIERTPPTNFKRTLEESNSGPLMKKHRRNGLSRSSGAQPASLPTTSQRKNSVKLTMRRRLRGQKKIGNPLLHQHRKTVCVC
Excerpt: Assay Provider (PI): Nathan Coussens Ph.D.
National Center for Advancing Translational Sciences (NCATS), Rockville, MD
National Institute of Health (NIH), Bethesda, Maryland
WT P53-Induced Phosphatase 1 (WIP1) is a member of the magnesium-dependent serine/threonine protein phosphatase (PPM) family and is induced by P53 in response to DNA damage. In several human cancers, the WIP1 protein is overexpressed, which is generally associated with a worse prognosis. Although WIP1 is an attractive therapeutic target, no potent, selective, and bioactive small-molecule modulator with favorable pharmacokinetics has been reported. Phosphatase enzymes are among the most challenging targets for small molecules because of the difficulty of achieving both modulator selectivity and bioavailability. Another major obstacle has been the availability of robust and physiologically relevant phosphatase assays that are suitable for high-throughput screening.
Here, we describe two orthogonal biochemical WIP1 activity assays that utilize phosphopeptides from native WIP1 substrates. We optimized a RapidFire MS assay to quantify the enzymatically dephosphorylated peptide reaction product in a 384-well format. Additionally, a redshifted Rhodamine-PBP fluorescence assay was optimized in a 1,536-well format to enable real-time WIP1 activity measurements through the detection of the orthogonal reaction product, Pi. We validated these two optimized assays by quantitative high-throughput screening against the National Center for Advancing Translational Sciences (NCATS) Pharmaceutical Collection and used secondary assays to confirm and evaluate inhibitors identified in the primary screen.
SEQUENCE No. (e.g., 1, 2, 3, etc.); […] (e.g., Cells, Incubation, Reagent, etc.); VALUE; DESCRIPTION
1; Reagent; 3 uL; WIP1 (6.7 nM), Rh-PBP (13.3 uM), columns 1-48
3; Library Compounds; 23 nL; NCATS Pharmaceutical Collection, column 5-48
4; Control Compounds; DMSO in column 2, GSK2830371 (57.5 uM, final) in 3-fold serial dilutions in column 3, GSK2830371 (1.15 uM, final) in column 4
5; Time; 1 hr; incubation
6; Detection; fluorescence (f0); ViewLux, excitation filter = 525 nm, emission filter = 598 nm
7; Reagent; 1 uL; VEPP-pS-QETFS (40 uM), columns 2-48
8; Detection; fluorescence (f1); ViewLux, excitation filter = 525 nm, emission filter = 598 nm
NOTES (numbers refer to sequence above)
1 & 2; Black medium binding Greiner 1536-well plates (# 789176-F); assay buffer: 50 mM Tris-HCl pH 7.5, 30 mM MgCl2, 1mM TCEP, 0.1 mM EGTA, 75 ug/mL BSA; dispensed with a BioRaptr liquid handler (Beckman Coulter).
3 & 4; Kalypsys pintool (equipped with 1536 pinhead, Wako USA) transfer. Tip wash sequence: DMSO, methanol, 3 sec vacuum dry.
5; Room temperature incubation.
7; VEPPL-pS-QETFS in assay buffer dispensed with a BioRaptr; final reaction conditions: 5 nM WIP1, 10 uM VEPPL-pS-QETFS, 10 uM Rh-PBP, 50 mM Tris-HCl pH 7.5, 30 mM MgCl2, 1 mM TCEP, 0.1 mM EGTA, 75 ug/mL BSA.
8; Measurement taken at 1 min intervals for 11 min. Delta readout = f1 - f0.

Row | Compound | outcome
1 | CC(=O)/C=C/C=C1/C2CCC(C2)C1(C)C (stereo not given) | inactive
2 | C[C@H]1C[C@@H]2[C@H]([C@@H](O)C[C@@]3(C)[C@H]2CC[C@]3(O)C(=O)CO)[C@@]2(C)C=CC(=O)C=C12 | inactive
3 | O=[N+]([O-])c1ccc(O)c2ncccc12 | inactive
4 | Cc1c(N)cccc1C(F)(F)F | inactive
5 | CN(C)CCN(Cc1ccsc1)c1ccccn1 | inactive
6 | COCCc1ccccn1 | inactive
7 | CC(C)(C)C1CCC(CC2=C(O)c3ccccc3C(=O)C2=O)CC1 (stereo not given) | inactive
8 | CC(C)(C)c1cc(C=O)cc(C(C)(C)C)c1O | inactive
9 | Cc1nc([N+](=O)[O-])cn1-c1ccc([N+](=O)[O-])cc1 | inactive
10 | C/C(=C(/OCCOc1ccc(Cl)cc1)c1ccc(Cl)cc1Cl)n1ccnc1 | inactive
11 | CC1CC(=O)NN=C1c1ccc(NCC(C)(C)NCC(O)COc2cc(Cl)ccc2C#N)cc1 (stereo not given) | inactive
12 | COc1cc(/C=C/C(N)=O)cc(OC)c1OC | inactive
13 | O=C(O)CCCC[P+](c1ccccc1)(c1ccccc1)c1ccccc1 | inactive
14 | COc1ccccc1OCC1CNC(=O)O1 (stereo not given) | inactive
15 | CCCCN(CCCC)C(C(N)=O)c1ccc(OC)cc1 (stereo not given) | inactive
16 | CCOC(=O)[C@H](CCc1ccccc1)N[C@@H](C)C(=O)N(CC(=O)O)C1Cc2ccccc2C1 | inactive
17 | COC(=O)CCCCC(CCSS/C(CCO)=C(\C)N(C=O)Cc1cnc(C)nc1N)SC(C)=O (stereo not given) | inactive
18 | C[C@H]1C[C@H]2[C@@H]3CCC4=CC(=O)C=C[C@]4(C)[C@H]3C(=O)C[C@]2(C)[C@@]1(O)C(=O)CO | inactive
19 | CN1N=C(C(N)=O)CCC1=O | inactive
20 | CC(Oc1c(Cl)cccc1Cl)C1=NCCN1 (stereo not given) | inactive

Row | Compound | outcome
21 | CC(C)Cc1ccc(C(C)C(=O)OCc2ccccn2)cc1 (stereo not given) | inactive
22 | CCOc1ccc(NS(=O)(=O)c2ccc(N)cc2)nn1 | inactive
23 | Oc1ccccc1-c1nnco1 | inactive
24 | OC1(c2ccc(Cl)cc2)CCNCC1 | inactive
25 | CC(C)C[C@@H]1[C@H](c2ccccc2)OC(=O)N1CCCN1CCCCCC1 | inactive
26 | O=C1CC2(CCCC2)CC(=O)N1CCNCC1COc2ccccc2O1 (stereo not given) | inactive
27 | Cc1oc(=O)oc1COC(=O)[C@@H]1N2C(=O)[C@@H](NC(=O)[C@H](N)c3ccccc3)[C@H]2SC1(C)C | inactive
28 | CC(=O)Nc1ccn(C2COC(COC(=O)c3ccccc3)O2)c(=O)n1 (stereo not given) | inactive
29 | COC(=O)c1cc(Cl)ccc1OC | inactive
30 | CC(=O)c1cc2ccccc2s1 | inactive
31 | CCCC(=O)O[C@]1(C(=O)CC)CC[C@H]2[C@@H]3CCC4=CC(=O)CC[C@]4(C)[C@H]3[C@@H](O)C[C@@]21C | inactive
32 | C/C(=C1\CCOC(=O)S1)N(C=O)Cc1cnc(C)nc1N | inactive
33 | Cc1ncc([N+](=O)[O-])n1C | inactive
34 | Cc1ccccc1N1CCN(CCc2nnc3n2CCCC3)CC1 | inactive
35 | CCCN(CCC)C(=O)C(CCC(=O)OCCCN1CCN(CCOC(=O)Cc2c(C)n(C(=O)c3ccc(Cl)cc3)c3ccc(OC)cc23)CC1)NC(=O)c1ccccc1 (stereo not given) | inactive
36 | CC(C)(C)c1nnc(NS(=O)(=O)c2ccccc2)s1 | inactive
37 | C[N+]1(C)CCC(OC(=O)C(O)(c2ccccc2)C2CCCC2)C1 (stereo not given) | inactive
38 | COc1cc(C(=O)NC2CCCNC2)cc(OC)c1OC (stereo not given) | inactive
39 | O=C(O)c1ccc(OCCN2CCCCC2)cc1 | inactive
40 | COc1ccc([C@@H]2Sc3ccccc3NC(=O)[C@@H]2O)cc1 | inactive
